For 13 molecules, growth results are on record in PubChem BioAssay (NCI).

Some test systems named below: NCI-H23 lung; NCI-H226 lung; NCI-H322M lung; HOP-62 NSCLC; NCI-H460 lung; HOP-92 NSCLC; NCI-H522 lung; A549/ATCC NSCLC; 786-0 renal; COLO 205 colon.
Holding throughout (assay): NCI-60 one-dose screen, 48 h (100 = growth as untreated, 0 = no growth, -100 = all killed)
Holding throughout (conditions): 10 µM unless noted

The panel holds about 83,000 compounds, 20% with a hit somewhere; the sample as a whole holds those more often.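 Cells were grown in 96-well plates and exposed to the test compound at a single concentration for 48 hours; results are reported as percent growth, with values below 10 considered active.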 Values without a mark were called inactive. The source made the active and inactive calls.

Regarding `COc1cc(C(=O)n2nc(N3CCOCC3)c3cc(-n4cccc4)ccc32)cc(OC)c1OC`, the growth in the test on NCI-H23 lung is 76.5%; with NCI-H226 lung, 69.3%; in the test on NCI-H322M lung it was 88.3%; in the test on HOP-62 NSCLC it was 92.4%; in the test on NCI-H460 lung it was 75.7%; with HOP-92 NSCLC it was 14.4%. Besides, the growth is 74.4% with NCI-H522 lung, 72.6% with A549/ATCC NSCLC, 17.4% with 786-0 renal and 56.6% in the test with COLO 205 colon.

For the molecule `CCN1C(=O)N(CC)C2C1NC(=S)N2/N=C/c1ccc(OC)cc1` (stereo not given), the growth is 74.9% with NCI-H23 lung; 78.8% in the test with NCI-H226 lung; 79.4% in the test with NCI-H322M lung; 59.5% in the test on HOP-62 NSCLC; 26.1% with NCI-H460 lung; 70.5% in the test with HOP-92 NSCLC. Further, the growth with NCI-H522 lung is 16.8%; in the test on A549/ATCC NSCLC, 41.7%; with 786-0 renal, 62.1%; with COLO 205 colon, 41.7%.

Take `CCCCC#Cc1c(I)n(C)c(=O)[nH]c1=O`: the growth was 14.4% with NCI-H23 lung; 39.8% with NCI-H226 lung; 101% in the test on NCI-H322M lung; 93.9% in the test on HOP-62 NSCLC; 103% in the test on NCI-H460 lung; -89.7% (active) in the test with HOP-92 NSCLC. The growth with NCI-H522 lung was -13.4% (active); with A549/ATCC NSCLC, 70.9%; in the test on 786-0 renal it was 98.2%; with COLO 205 colon, -36.8% (active).

On to `O=C(Cc1ccc(NC(=O)c2cccc(Cl)c2)cc1)NCc1ccccc1`, for which the growth with NCI-H23 lung was 73.2%; in the test with NCI-H226 lung it was 87%; in the test on NCI-H322M lung, 73.9%; in the test with HOP-62 NSCLC, 46.6%; in the test on NCI-H460 lung, 28.8%; in the test with HOP-92 NSCLC, 72.2%. Further, the growth with NCI-H522 lung was 55.1%; in the test with A549/ATCC NSCLC, 43.9%; in the test with 786-0 renal, 53.6%; in the test with COLO 205 colon it was 39.3%.

With `c1ccc(CCNc2c3ccccc3nc3ccccc23)cc1`, the growth was 38.6% in the test on NCI-H23 lung; 56.3% with NCI-H226 lung; 46.6% in the test with NCI-H322M lung; 55.1% with HOP-62 NSCLC; 15.3% with NCI-H460 lung; -1.55% (active) in the test on HOP-92 NSCLC. For the same molecule, the growth was 39.8% in the test on NCI-H522 lung, 32.7% with A549/ATCC NSCLC, 38.1% in the test with 786-0 renal and 21.2% in the test on COLO 205 colon.

As to `N#CC1CCc2c(c(-c3ccc4nc(N)sc4c3)nc3ccc4[nH]ncc4c23)C1` (stereo not given), the growth in the test with NCI-H23 lung was 36.9%; in the test with NCI-H226 lung, 51.1%; with NCI-H322M lung, 70.5%; in the test on HOP-62 NSCLC it was 54.5%; with NCI-H460 lung it was 12.4%; in the test with HOP-92 NSCLC, 70.3%. Further, the growth with NCI-H522 lung was 40.2%; in the test on A549/ATCC NSCLC, 46%; with 786-0 renal, 49.3%; in the test with COLO 205 colon, 40.5%.

Turning to `O=P(O)(O)OCC1OC(n2cnc3c(NCc4ccco4)ncnc32)C(O)C1O` (stereo not given), the growth with NCI-H23 lung was 18%; in the test with NCI-H226 lung it was 20.4%; in the test with NCI-H322M lung, 28.3%; in the test with HOP-62 NSCLC, 16%; with NCI-H460 lung it was 12.6%; in the test with HOP-92 NSCLC it was -7.22% (active). Also, the growth in the test with NCI-H522 lung was -32.7% (active); in the test on A549/ATCC NSCLC it was 7.15% (active); in the test with 786-0 renal, 10.5%; in the test with COLO 205 colon it was 22.8%.

On to `Cn1cc(-c2csc(-c3c[nH]c4ccc(F)cc34)n2)c2ccnc(Cl)c21`, for which the growth in the test on NCI-H23 lung was 64.2%; in the test on NCI-H226 lung, 62.1%; with NCI-H322M lung, 80.6%; with HOP-62 NSCLC, 98.2%; in the test on NCI-H460 lung, 36.7%; in the test with HOP-92 NSCLC it was 71.5%. Also, the growth with NCI-H522 lung is 79.4%; in the test with A549/ATCC NSCLC it was 64.3%; in the test on 786-0 renal it was 57.6%; in the test with COLO 205 colon, 52.2%.

Turning to `O=C(C1CCCCC1)[C@@H]1[C@]2(C(=O)NC3CCCCC32)[C@@H]2CCCN2[C@@]12C(=O)NC1CCC(Cl)CC12` (stereo not given in full), the growth was -81.4% [100 µM] (active) with NCI-H23 lung; -55.1% [100 µM] (active) in the test with NCI-H226 lung; -95.1% [100 µM] (active) in the test with NCI-H322M lung; -73.2% [100 µM] (active) in the test on HOP-62 NSCLC; -77.2% [100 µM] (active) in the test with NCI-H460 lung; -89.9% [100 µM] (active) in the test with HOP-92 NSCLC. For the same molecule, the growth in the test with NCI-H522 lung was -81.7% [100 µM] (active); in the test with A549/ATCC NSCLC it was -82.9% [100 µM] (active); in the test with 786-0 renal, -80.8% [100 µM] (active); with COLO 205 colon, -80.8% [100 µM] (active).

For the molecule `NC(=O)c1cnc(Nc2cccc(N)c2)nc1NCCCNC(=O)C1CCC1`, the growth with NCI-H23 lung was 79.8%; in the test with NCI-H226 lung, 69.1%; in the test on NCI-H322M lung, 86.6%; in the test on HOP-62 NSCLC, 46.6%; with NCI-H460 lung, 69.8%; with HOP-92 NSCLC, 123%. The growth in the test with NCI-H522 lung is 64.5%; in the test with A549/ATCC NSCLC, 87.7%; with 786-0 renal, 76.8%; with COLO 205 colon it was 28.2%.

As for `Oc1c(CN2CCC(N3CCCCC3)CC2)cc(Cc2cc(CN3CCC(N4CCCCC4)CC3)c(O)c3ncccc23)c2cccnc12`, the growth with NCI-H23 lung is 39.3%; with NCI-H226 lung, 5.18% (active); in the test on NCI-H322M lung, 19.7%; with HOP-62 NSCLC, 18.6%; in the test on NCI-H460 lung, 5.8% (active); in the test with HOP-92 NSCLC, 30.5%. In addition, the growth in the test on NCI-H522 lung was -34.7% (active); in the test with A549/ATCC NSCLC, 22.9%; in the test on 786-0 renal it was 24.4%; with COLO 205 colon, -3.12% (active).

Turning to `COC(=O)CC[C@@H]1O[C@@H](c2ccc(F)cc2)[C@@H](O)[C@H]1O`, the growth in the test on NCI-H23 lung was 103%; with NCI-H226 lung, 101%; in the test on NCI-H322M lung, 106%; with HOP-62 NSCLC, 104%; in the test with NCI-H460 lung, 109%; with HOP-92 NSCLC it was 93.9%. The growth was 99.7% in the test with NCI-H522 lung, 112% in the test with A549/ATCC NSCLC, 105% in the test on 786-0 renal and 110% in the test on COLO 205 colon.

Consider `Cc1nnc(-c2ccc3c(c2)nc(/C=C/c2ccccc2)n3C2CCCCC2)o1`, for which the growth is 88.3% in the test with NCI-H23 lung; 104% with NCI-H226 lung; 85.9% with NCI-H322M lung; 83% in the test with HOP-62 NSCLC; 82.4% in the test with NCI-H460 lung; 79.7% with HOP-92 NSCLC. The growth in the test with NCI-H522 lung was 68.6%; in the test on A549/ATCC NSCLC it was 52.5%; in the test on 786-0 renal, 92.2%; in the test with COLO 205 colon it was 79.7%.
